From PubChem BioAssay AID1159580 (chemical genetic matrix, 2015)
Values joined by “and” are separate entries in the source; they are usually repeats but may differ in a detail not shown here. Equal entries are not always repeated. Screen size: about 5,500 compounds; about 2,000 (36%) were called active. Inconclusive results (about 18%) are left out. No stated cut-off is given here; in the data, active means normalized growth mostly below about 0.91 (no sharp cut-off); inconclusive means no clear call, values can overlap the other calls; inactive means mostly above about 0.92. The list shows a part of the results.

Assay: chemical genetic growth profiling, strain panel (AID 1159580);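 further: tested at 20 µM; growth read once vehicle control cultures reached saturation at 30 °C; 1 = growth at the plate median or of vehicle wells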
Settings: S. cerevisiae deletion strains, growth OD

Measured: normalized growth

COc1ccc2c(c1)O[C@@H]1COc3cc(OC)c(OC)cc3[C@@H]1C2=O
0.547 (active) and 0.988 (inactive): locus YHR030C, strain SLT2, stronger effect = lower value
active: locus YAL026C, strain drs2, stronger effect = lower value 0.694 | locus YAL030W, strain snc1, stronger effect = lower value 0.663 | locus YBL061C, strain skt5, stronger effect = lower value 0.707 | locus YBR009C, strain hhf1, stronger effect = lower value 0.34 | locus YBR023C, strain chs3, stronger effect = lower value 0.819 | locus YBR231C, strain swc5, stronger effect = lower value 0.554 | locus YBR279W, strain paf1, stronger effect = lower value 0.527 | locus YCL011C, strain gbp2, stronger effect = lower value 0.674 | locus YCL016C, strain dcc1, stronger effect = lower value 0.614 | locus YCL029C, strain bik1, stronger effect = lower value 0.68 | locus YCL061C, strain MRC1, stronger effect = lower value 0.354 | locus YCL069W, strain vba3, stronger effect = lower value 0.384 | locus YCR088W, strain abp1, stronger effect = lower value 0.823 | locus YDL074C, strain BRE1, stronger effect = lower value 0.676 | locus YDL101C, strain DUN1, stronger effect = lower value 0.669 | locus YDL134C, strain PPH21, stronger effect = lower value 0.68 | locus YDL192W, strain arf1, stronger effect = lower value 0.893 | locus YDR101C, strain arx1, stronger effect = lower value 0.913 | locus YDR162C, strain NBP2, stronger effect = lower value 0.752 | locus YDR195W, strain ref2 0.842 | locus YDR297W, strain sur2, stronger effect = lower value 0.652 | locus YDR318W, strain mcm21, stronger effect = lower value 0.516 | locus YDR334W, strain swr1, stronger effect = lower value 0.427 | locus YDR335W, strain msn5, stronger effect = lower value 0.867 | locus YDR392W, strain spt3, stronger effect = lower value 0.131 | locus YDR502C, strain sam2, stronger effect = lower value 0.831 | locus YEL003W, strain gim4, stronger effect = lower value 0.531 | locus YEL061C, strain CIN8 (second series), stronger effect = lower value 0.257 | locus YEL061C, strain CIN8, stronger effect = lower value 0.315 | locus YER015W, strain faa2, stronger effect = lower value 0.693 | locus YER016W, strain bim1, stronger effect = lower value 0.818 | locus YER110C, stronger effect = lower value 0.799 | locus YER111C, strain swi4, stronger effect = lower value 0.423 | locus YER155C, strain BEM2 (second series), stronger effect = lower value 0.163 | locus YER155C, strain BEM2, stronger effect = lower value 0.426 | locus YER167W, strain BCK2, stronger effect = lower value 0.684 | locus YGL086W, strain mad1, stronger effect = lower value 0.458 | locus YGL227W, strain vid30, stronger effect = lower value 0.28 | locus YGL248W, strain PDE1, stronger effect = lower value 0.649 | locus YGL253W, strain hxk2, stronger effect = lower value 0.633 | locus YGR135W, strain pre9, stronger effect = lower value 0.786 | locus YGR252W, strain gcn5, stronger effect = lower value 0.755 | locus YHR013C, strain ard1, stronger effect = lower value 0.558 | locus YHR079C, strain IRE1 (second series), stronger effect = lower value 0.814 | locus YHR094C, strain hxt1, stronger effect = lower value 0.699 | locus YHR129C, strain ARP1, stronger effect = lower value 0.489 | locus YHR142W, strain chs7, stronger effect = lower value 0.195 | locus YIL066C, strain RNR3, stronger effect = lower value 0.675 | locus YIR030C, strain dcg1, stronger effect = lower value 0.879 | locus YJL092W, strain hpr5, stronger effect = lower value 0.822 | locus YJL095W, strain BCK1 (second series), stronger effect = lower value 0.488 | locus YJL115W, strain asf1, stronger effect = lower value 0.819 | locus YJL129C, strain trk1, stronger effect = lower value 0.441 | locus YJL164C, strain tpk1, stronger effect = lower value 0.438 | locus YJL166W, strain qcr8, stronger effect = lower value 0.208 | locus YJL187C, strain SWE1 (second series), stronger effect = lower value 0.822 | locus YJL187C, strain SWE1, stronger effect = lower value 0.589
0.332 (active) and 0.966 (inactive): locus YJL095W, strain BCK1, stronger effect = lower value
inactive: locus YAL021C, strain ccr4, stronger effect = lower value 0.977 | locus YBR021W, strain FUR4, stronger effect = lower value 0.897 | locus YBR171W, strain sec66, stronger effect = lower value 0.965 | locus YBR229C, strain ROT2, stronger effect = lower value 0.997 | locus YDL005C, strain med2, stronger effect = lower value 0.979 | locus YDL035C, strain GPR1, stronger effect = lower value 0.906 | locus YDL040C, strain nat1, stronger effect = lower value 0.967 | locus YDL185W, strain tfp1, stronger effect = lower value 0.935 | locus YDR001C, strain nth1, stronger effect = lower value 0.97 | locus YDR069C, strain doa4, stronger effect = lower value 1.02 | locus YDR137W, strain rgp1, stronger effect = lower value 0.995 | locus YDR150W, strain NUM1, stronger effect = lower value 0.977 | locus YDR159W, strain sac3, stronger effect = lower value 0.864 | locus YDR388W, stronger effect = lower value 0.975 | locus YEL037C, strain rad23, stronger effect = lower value 0.981 | locus YFR010W, strain ubp6, stronger effect = lower value 1.02 | locus YGL078C, strain dbp3, stronger effect = lower value 0.933 | locus YGL167C, strain pmr1, stronger effect = lower value 0.974 | locus YGL173C, strain kem1, stronger effect = lower value 0.954 | locus YGL240W, strain doc1, stronger effect = lower value 0.916 | locus YHR027C, strain rpn1, stronger effect = lower value 0.999 | locus YHR079C, strain IRE1, stronger effect = lower value 0.97 | locus YHR200W, strain rpn10, stronger effect = lower value 0.939 | locus YIL073C, strain SPO22, stronger effect = lower value 0.903 | locus YIL125W, strain kgd1, stronger effect = lower value 0.989 | locus YJL134W, strain LCB3, stronger effect = lower value 0.935 | locus YJL154C, strain vps35, stronger effect = lower value 0.982 | locus YJL168C, strain set2, stronger effect = lower value 0.978
